Data on 6 molecules can be found in ChEMBL document CHEMBL1961873, “Compounds: GSK PKIS; Assays: Nanosyn kinase panel” (2012).

The target of assay [1] is Calcium/calmodulin-dependent protein kinase type II subunit alpha (Homo sapiens) (UniProt Q9UQM7). The following applies: at 1 µM.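 Note: reported value is a mean percent inhibition of CAMK2A.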
In assay [2] the target is Calcium/calmodulin-dependent protein kinase type II subunit delta (Homo sapiens) (UniProt Q13557). The following applies: at 0.1 µM.
Assay [3] shares this target. Conditions: at 1 µM.
Assay [4] has as its target T1, Calcium/calmodulin-dependent protein kinase type IV (Homo sapiens) (UniProt Q16566).
T1 sequence (whole entry): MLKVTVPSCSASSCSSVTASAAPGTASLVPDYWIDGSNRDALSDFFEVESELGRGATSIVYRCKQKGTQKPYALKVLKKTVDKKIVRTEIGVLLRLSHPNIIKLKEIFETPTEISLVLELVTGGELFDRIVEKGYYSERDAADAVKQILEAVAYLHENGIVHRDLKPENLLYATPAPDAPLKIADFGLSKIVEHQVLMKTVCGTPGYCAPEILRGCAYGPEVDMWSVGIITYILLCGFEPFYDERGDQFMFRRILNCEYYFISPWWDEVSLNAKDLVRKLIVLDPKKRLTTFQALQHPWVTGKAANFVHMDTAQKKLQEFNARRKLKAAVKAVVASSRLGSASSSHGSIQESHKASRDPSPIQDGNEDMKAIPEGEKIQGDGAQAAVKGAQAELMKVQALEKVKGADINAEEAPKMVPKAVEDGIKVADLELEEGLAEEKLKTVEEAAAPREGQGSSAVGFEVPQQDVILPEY
Conditions: at 0.1 µM.

In assay [5] the target is T1, Calcium/calmodulin-dependent protein kinase type IV (Homo sapiens). Conditions: at 1 µM.
Assay [6] addresses T2, Serine/threonine-protein kinase Chk1 (Homo sapiens) (UniProt O14757).
T2 sequence (whole entry): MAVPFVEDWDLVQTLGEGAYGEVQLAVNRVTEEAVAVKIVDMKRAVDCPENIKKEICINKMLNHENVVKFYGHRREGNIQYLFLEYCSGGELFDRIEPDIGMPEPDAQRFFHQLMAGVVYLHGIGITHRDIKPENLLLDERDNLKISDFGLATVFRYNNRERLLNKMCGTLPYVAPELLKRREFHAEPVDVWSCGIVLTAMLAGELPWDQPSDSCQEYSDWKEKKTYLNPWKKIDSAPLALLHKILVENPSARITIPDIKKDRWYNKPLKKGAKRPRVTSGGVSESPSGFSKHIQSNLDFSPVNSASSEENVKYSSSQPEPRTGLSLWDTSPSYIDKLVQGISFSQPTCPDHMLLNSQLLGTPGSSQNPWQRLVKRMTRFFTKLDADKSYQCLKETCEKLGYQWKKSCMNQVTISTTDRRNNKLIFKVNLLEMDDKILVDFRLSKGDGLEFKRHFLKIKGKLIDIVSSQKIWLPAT
Conditions: at 0.1 µM.

For assay [7], the target named is T2, Serine/threonine-protein kinase Chk1 (Homo sapiens). The following applies: at 1 µM.
Assay [8] concerns the target Serine/threonine-protein kinase Chk2 (Homo sapiens) (UniProt O96017). The following applies: at 0.1 µM.
The target is the same in assay [9]. The following applies: at 1 µM.
The target in assay [10] is Death-associated protein kinase 1 (Homo sapiens) (UniProt P53355). Conditions: at 0.1 µM.
The target is the same in assay [11]. The following applies: at 1 µM.
Assay [12] has as its target T3, Serine/threonine-protein kinase DCLK2 (Homo sapiens) (UniProt Q8N568).
T3 sequence (whole entry): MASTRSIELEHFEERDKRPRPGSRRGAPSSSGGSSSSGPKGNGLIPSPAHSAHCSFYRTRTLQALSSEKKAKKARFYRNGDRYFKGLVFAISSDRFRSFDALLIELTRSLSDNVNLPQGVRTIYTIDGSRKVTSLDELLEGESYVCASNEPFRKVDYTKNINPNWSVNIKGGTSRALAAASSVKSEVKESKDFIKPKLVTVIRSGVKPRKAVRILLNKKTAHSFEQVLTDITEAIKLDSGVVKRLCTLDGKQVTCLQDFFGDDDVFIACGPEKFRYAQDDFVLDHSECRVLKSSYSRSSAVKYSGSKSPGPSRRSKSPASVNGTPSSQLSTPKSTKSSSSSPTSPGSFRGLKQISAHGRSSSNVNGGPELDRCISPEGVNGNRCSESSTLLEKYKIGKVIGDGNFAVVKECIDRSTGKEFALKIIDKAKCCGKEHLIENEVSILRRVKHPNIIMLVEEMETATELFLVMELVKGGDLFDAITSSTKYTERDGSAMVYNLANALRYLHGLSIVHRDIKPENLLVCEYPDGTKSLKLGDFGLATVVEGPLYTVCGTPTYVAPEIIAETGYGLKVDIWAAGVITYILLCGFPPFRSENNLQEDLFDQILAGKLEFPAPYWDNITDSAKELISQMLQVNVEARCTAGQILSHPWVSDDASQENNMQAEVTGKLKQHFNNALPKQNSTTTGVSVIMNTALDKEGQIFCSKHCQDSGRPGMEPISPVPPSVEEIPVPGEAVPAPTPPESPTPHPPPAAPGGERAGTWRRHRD
The following applies: at 0.1 µM.

The target in assay [13] is T3, Serine/threonine-protein kinase DCLK2 (Homo sapiens). The following applies: at 1 µM.
The target of assay [14] is MAP kinase-activated protein kinase 2 (Homo sapiens) (UniProt P49137). Conditions: at 0.1 µM.
The target is the same in assay [15]. The following applies: at 1 µM.
The target of assay [16] is MAP kinase-activated protein kinase 3 (Homo sapiens) (UniProt Q16644). The following applies: at 0.1 µM.
For assay [17] the target is unchanged. Conditions: at 1 µM.
The target in assay [18] is Serine/threonine-protein kinase MARK1 (Homo sapiens) (UniProt Q9P0L2). Conditions: at 0.1 µM.
Assay [19] shares this target. Conditions: at 1 µM.
Assay [20] addresses MAP/microtubule affinity-regulating kinase 3 (Homo sapiens) (UniProt P27448). The following applies: at 0.1 µM.

Chain of MAP kinase-activated protein kinase 3 (Homo sapiens) (Q16644 whole entry, looked up): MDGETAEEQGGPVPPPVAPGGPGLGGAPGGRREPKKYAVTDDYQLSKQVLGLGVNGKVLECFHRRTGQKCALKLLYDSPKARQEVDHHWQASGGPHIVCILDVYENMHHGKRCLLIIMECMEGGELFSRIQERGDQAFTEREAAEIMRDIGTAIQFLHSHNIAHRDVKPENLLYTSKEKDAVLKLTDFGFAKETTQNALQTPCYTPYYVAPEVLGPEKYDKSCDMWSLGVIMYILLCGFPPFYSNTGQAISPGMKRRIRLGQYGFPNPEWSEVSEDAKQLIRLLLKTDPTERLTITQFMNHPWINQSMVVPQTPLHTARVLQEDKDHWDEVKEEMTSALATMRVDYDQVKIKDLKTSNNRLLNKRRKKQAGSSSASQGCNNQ
Chain of MAP/microtubule affinity-regulating kinase 3 (Homo sapiens) (P27448 whole entry, looked up): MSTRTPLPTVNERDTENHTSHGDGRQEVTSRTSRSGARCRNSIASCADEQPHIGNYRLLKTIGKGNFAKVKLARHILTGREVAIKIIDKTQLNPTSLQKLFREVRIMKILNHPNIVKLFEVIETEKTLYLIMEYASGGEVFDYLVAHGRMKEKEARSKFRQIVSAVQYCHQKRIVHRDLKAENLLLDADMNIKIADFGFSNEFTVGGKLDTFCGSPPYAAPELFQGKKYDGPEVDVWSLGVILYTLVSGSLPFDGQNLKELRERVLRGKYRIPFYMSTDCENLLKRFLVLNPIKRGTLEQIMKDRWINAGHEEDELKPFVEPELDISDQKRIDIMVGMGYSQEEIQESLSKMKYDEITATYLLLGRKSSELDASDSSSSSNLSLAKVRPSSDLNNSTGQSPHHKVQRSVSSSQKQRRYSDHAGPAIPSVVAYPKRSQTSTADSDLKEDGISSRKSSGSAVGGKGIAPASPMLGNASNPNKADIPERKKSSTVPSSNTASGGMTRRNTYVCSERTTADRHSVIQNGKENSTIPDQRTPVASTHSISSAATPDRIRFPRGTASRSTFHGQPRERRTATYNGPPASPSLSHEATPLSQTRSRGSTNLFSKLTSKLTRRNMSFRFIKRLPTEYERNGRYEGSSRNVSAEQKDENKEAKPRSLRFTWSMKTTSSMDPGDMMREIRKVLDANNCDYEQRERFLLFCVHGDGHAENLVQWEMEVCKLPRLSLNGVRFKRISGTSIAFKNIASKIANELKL
Chain of Death-associated protein kinase 1 (Homo sapiens) (P53355 whole entry, looked up): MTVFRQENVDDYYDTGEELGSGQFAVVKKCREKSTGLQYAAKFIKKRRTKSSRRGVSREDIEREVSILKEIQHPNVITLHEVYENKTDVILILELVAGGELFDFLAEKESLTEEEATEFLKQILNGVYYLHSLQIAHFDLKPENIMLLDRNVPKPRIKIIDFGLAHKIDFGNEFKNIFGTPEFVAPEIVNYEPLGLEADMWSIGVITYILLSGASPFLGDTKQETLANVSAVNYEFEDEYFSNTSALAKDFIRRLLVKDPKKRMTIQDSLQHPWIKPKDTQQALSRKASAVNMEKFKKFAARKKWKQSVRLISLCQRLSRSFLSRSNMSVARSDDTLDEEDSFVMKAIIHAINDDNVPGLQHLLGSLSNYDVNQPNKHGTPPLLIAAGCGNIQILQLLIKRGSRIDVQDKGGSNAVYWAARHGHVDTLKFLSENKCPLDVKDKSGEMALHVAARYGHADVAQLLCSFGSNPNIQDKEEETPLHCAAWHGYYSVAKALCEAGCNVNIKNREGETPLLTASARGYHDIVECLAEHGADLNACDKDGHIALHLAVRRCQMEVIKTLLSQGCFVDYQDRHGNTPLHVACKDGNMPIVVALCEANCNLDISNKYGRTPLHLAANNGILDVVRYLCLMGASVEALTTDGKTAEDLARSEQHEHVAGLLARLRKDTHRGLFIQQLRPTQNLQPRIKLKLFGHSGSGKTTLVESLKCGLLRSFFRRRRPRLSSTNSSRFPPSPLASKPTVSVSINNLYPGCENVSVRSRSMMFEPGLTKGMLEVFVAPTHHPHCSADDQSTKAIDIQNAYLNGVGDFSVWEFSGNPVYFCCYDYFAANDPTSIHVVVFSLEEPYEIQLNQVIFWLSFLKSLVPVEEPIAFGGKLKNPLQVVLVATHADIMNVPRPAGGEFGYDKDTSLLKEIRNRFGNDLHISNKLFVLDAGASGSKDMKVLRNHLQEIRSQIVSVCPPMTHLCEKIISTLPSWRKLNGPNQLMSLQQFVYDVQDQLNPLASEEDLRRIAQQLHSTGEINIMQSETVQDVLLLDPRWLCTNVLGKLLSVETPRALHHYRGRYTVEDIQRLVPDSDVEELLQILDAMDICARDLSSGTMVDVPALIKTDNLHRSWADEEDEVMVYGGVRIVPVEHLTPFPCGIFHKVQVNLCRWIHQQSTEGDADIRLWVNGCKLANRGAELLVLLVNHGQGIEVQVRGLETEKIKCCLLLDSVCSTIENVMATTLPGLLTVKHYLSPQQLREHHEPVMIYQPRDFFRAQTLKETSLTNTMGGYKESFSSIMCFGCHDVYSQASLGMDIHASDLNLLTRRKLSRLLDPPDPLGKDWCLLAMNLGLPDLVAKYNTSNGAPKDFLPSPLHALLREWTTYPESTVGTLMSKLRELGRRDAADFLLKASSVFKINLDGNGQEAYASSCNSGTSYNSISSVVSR
Chain of Calcium/calmodulin-dependent protein kinase type II subunit delta (Homo sapiens) (Q13557 whole entry): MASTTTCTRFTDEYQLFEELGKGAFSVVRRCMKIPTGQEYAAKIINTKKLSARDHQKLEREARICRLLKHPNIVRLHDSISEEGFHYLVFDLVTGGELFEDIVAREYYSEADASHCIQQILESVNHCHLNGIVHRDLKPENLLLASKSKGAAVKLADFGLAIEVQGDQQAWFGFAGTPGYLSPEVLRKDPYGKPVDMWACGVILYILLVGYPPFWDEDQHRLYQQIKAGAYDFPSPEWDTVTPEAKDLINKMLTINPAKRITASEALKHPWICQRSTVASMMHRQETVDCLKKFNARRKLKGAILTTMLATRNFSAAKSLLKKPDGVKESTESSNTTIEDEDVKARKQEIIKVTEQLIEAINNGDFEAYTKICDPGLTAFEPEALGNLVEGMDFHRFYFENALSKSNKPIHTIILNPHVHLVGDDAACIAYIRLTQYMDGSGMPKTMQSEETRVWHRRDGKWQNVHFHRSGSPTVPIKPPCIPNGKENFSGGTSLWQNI
Chain of MAP kinase-activated protein kinase 2 (Homo sapiens) (P49137 whole entry, looked up): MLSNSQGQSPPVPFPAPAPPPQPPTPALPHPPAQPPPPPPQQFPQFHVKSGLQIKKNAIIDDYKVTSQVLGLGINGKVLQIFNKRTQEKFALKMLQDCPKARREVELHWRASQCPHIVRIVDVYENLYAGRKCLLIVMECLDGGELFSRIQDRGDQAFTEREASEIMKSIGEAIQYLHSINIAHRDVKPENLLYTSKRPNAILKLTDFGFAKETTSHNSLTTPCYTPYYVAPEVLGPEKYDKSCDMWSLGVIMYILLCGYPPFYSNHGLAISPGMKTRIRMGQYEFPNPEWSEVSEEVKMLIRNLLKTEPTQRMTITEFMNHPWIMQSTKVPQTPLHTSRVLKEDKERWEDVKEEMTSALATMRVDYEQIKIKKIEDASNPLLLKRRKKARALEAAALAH
Chain of Serine/threonine-protein kinase MARK1 (Homo sapiens) (Q9P0L2 whole entry, looked up): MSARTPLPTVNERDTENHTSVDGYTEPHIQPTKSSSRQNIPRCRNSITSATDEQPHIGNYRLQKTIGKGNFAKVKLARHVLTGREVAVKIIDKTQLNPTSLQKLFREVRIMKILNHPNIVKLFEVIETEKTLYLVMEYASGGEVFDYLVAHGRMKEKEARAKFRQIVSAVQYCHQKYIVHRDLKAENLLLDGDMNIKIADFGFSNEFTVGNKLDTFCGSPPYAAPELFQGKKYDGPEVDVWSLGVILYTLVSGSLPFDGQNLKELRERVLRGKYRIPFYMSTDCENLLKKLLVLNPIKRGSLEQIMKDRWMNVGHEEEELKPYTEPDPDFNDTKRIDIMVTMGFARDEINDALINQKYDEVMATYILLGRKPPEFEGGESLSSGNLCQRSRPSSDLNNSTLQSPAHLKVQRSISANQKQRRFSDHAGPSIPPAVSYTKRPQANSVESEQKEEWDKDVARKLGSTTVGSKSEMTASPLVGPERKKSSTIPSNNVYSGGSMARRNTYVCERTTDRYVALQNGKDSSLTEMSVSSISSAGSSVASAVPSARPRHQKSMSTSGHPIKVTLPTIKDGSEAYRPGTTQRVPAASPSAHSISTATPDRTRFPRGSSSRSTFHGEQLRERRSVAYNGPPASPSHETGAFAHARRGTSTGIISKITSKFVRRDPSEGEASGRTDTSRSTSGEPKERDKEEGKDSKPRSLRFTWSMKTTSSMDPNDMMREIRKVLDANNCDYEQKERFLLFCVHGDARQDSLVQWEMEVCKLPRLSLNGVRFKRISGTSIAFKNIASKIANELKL
Chain of Serine/threonine-protein kinase Chk2 (Homo sapiens) (O96017 whole entry): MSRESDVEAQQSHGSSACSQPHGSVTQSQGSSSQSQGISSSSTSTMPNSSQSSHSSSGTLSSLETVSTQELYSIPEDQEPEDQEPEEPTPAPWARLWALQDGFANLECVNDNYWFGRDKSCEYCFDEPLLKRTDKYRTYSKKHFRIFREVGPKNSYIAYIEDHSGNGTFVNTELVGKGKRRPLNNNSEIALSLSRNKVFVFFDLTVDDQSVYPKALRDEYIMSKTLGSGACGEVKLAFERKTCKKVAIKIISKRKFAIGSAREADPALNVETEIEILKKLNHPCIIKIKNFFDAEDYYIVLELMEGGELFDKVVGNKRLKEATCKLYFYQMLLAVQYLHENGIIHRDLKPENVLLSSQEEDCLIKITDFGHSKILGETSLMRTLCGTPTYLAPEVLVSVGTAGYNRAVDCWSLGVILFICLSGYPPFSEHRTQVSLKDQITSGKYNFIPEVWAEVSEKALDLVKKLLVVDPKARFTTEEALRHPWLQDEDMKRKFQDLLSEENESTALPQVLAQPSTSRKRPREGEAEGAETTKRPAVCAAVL

For orientation: inhibition means the relative decrease from the control value, in per cent. Take `CCn1c(-c2nonc2N)nc2c(C#CC(C)(C)O)ncc(OC3CCNCC3)c21`: the inhibition in [1] was 5.73%; in assay [2], 4.43%; in [3], 8.15%; in assay [4], 1.96%; in [5], 6.84%; in [6], 2%. Further, the inhibition in assay [7] worked out at 4.29%; in assay [8], 2.65%; in assay [9], 7.53%; in [10], 4.3%; in assay [11], 5.68%; in assay [12], 0.06%. Further, the inhibition in [13] is 3.29%; in assay [14], 1.3%; in [15], 3.78%; in assay [16] it was 3.98%; in [17] it was 4.41%; in [18], 20.8%. Also, the results for the inhibition in assay [19] and in [20] were 74.1% and 21.2%, respectively.

For `c1ccc(-c2nc3n(c2-c2ccc4c(c2)OCO4)CCC3)nc1`, the inhibition in assay [1] is 0.36%; in assay [2], 1.63%; in assay [3], 0.93%; in assay [4] it was 0.61%; in assay [5] it was -0.72%; in assay [6], 3.23%. The inhibition in [7] is 3.51%; in [8] it was -0.09%; in [9] it was 0.94%; in assay [10], 1.93%; in assay [11], 1.91%; in assay [12], 0.33%. Moreover, the inhibition is 2.8% in assay [13]; 1.38% in assay [14]; 1.27% in [15]; 3.55% in assay [16]; 3.33% in [17]; 1.87% in [18]. Besides, the inhibition in [19] is 4.07%; in assay [20], 2.01%.

For the molecule `CNC(=O)c1cc(-c2ccc(F)cc2)cc(-c2ccc(S(=O)(=O)N3CCCC3)cc2)c1N`, the inhibition in [1] is 1.06%; in [2], 3.1%; in assay [3], 3.89%; in [4], -1.57%; in assay [5] it was 1.17%; in assay [6], 8.01%. Besides, the inhibition was 11.8% in [7]; 6.61% in assay [8]; 8.16% in assay [9]; 10.6% in assay [10]; 9.63% in assay [11]; -1.53% in assay [12]. The inhibition was -0.01% in assay [13]; 4.47% in assay [14]; 5.35% in assay [15]; 7.55% in [16]; 9.54% in [17]; 2.14% in [18]. Moreover, the inhibition in [19] came out at 3.58%; in [20], 1.73%.

`CC(C)(CO)CNC(=O)c1ccc2c(c1)/C(=N/Nc1ccc(S(N)(=O)=O)cc1)C(=O)N2`: the inhibition in assay [1] is 4.28%; in [2] it was 0.61%; in assay [3] it was 12.2%; in assay [4], 0.55%; in assay [5] it was -0.51%; in assay [6], 0.39%. The inhibition in assay [7] is -3.69%; in assay [8] it was -0.89%; in assay [9], 5.93%; in assay [10] it was -0.17%; in [11], 0.07%; in [12] it was 0.04%. For the same molecule, the inhibition in assay [13] is 1.76%; in assay [14], -0.45%; in [15], -1.03%; in [16], 2.49%; in [17], 2.07%; in [18] it was 10.3%. Also, the figures for the inhibition in [19] and in assay [20] were 52.5% and 5.88%, respectively.

With `NS(=O)(=O)c1ccc(N/N=C2\C(=O)Nc3ccc4ncccc4c32)cc1`, the inhibition in assay [1] was 7.93%; in assay [2], 4.26%; in assay [3], 18.3%; in assay [4], 1.9%; in assay [5], 2.53%; in assay [6] it was 7.46%. Further, the inhibition was 41.1% in assay [7]; 5% in assay [8]; 26.3% in assay [9]; 10.9% in assay [10]; 63% in assay [11]; -1.4% in [12]. Besides, the inhibition stood at 7.76% in assay [13]; 0.89% in assay [14]; 1.9% in assay [15]; 2.79% in assay [16]; 3.84% in assay [17]; 12.8% in assay [18]. Besides, the inhibition in assay [19] amounted to 52.9%; in [20], 8.25%.

As to `c1ccc(COc2ccc(Nc3ncnc4ccc(-c5ccco5)cc34)cc2)cc1`, the inhibition in assay [1] came to 0.02%; in [2], 0.67%; in assay [3], 0.25%; in assay [4], 1.19%; in assay [5] it was 0.04%; in [6] it was 0.21%. In addition, the inhibition was -0.59% in assay [7]; 1.08% in [8]; 4.69% in assay [9]; 2.45% in [10]; 0.73% in [11]; -0.98% in assay [12]. The inhibition was -0.08% in [13]; 2.44% in assay [14]; 0.12% in [15]; 1.07% in assay [16]; -0.28% in [17]; 0.18% in assay [18]. The values for the inhibition in assay [19] and in assay [20] were 1.8% and 0.1%, respectively.
